Experiment [1] can be described thus: inhibitors of TNFa-induced NFkB p65 translocation, primary screen, imaging, HUVEC, MLSMR starter and 10KST1 sets (AID 438;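 active = inhibition above 20% together with a positive visual image hit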;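 note: compound added about 3h40 before a 20 min TNFalpha stimulation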;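 for inhibition: signal is the nuclear over cytoplasmic p65 intensity ratio per well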). The following applies: HUVEC TNFa-induced p65 nuclear translocation; cell count: measured here: nuclei count (cytotoxicity indicator), at 2.08 µM; inhibition: at 2 µM, stronger effect = higher value, 0% TNFa-plus-vehicle, 100% no-TNFa wells.
The nature of experiment [2]: inhibitors of mutant huntingtin aggregation, primary screen, imaging, exon1htt(103Q)mCFP cells, high-content imaging (AID 483;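 active = visual image review flags a hit and inhibition of aggregation exceeds 20%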;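 note: compound exposure lasted 3 days before fixation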;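 for nuclei count: percent of the per-plate median nuclei count of sample wells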). The following applies: exon1htt(103Q)mCFP cell line, aggregate imaging, at 2 µM; inhibition of aggregation: stronger effect = higher value; nuclei count: measured here: cell count, toxicity.
Experiment [3] can be described thus: inhibitors of E-selectin induction by TNFa, primary screen, imaging, HUVEC, immunofluorescence, MLSMR starter and 10KST1 sets (AID 487;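 active = visually confirmed hit in the image check and inhibition above 20%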;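 for inhibition: signal is fraction of cell area covered by stained E-selectin grains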;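 for nuclei count: 100% = median nuclei count of all wells on the same plate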). To be noted: HUVEC TNFalpha-induced E-selectin immunofluorescence imaging, at 2 µM; inhibition: stronger effect = higher value; nuclei count: measured here: cell number, toxicity.
Experiment [4] has as its target Voltage-gated potassium channel subunit beta-2 (Rattus norvegicus) (UniProt P62483). The experiment can be described thus: KvBeta enzyme negative modulators, primary screen, biochemical, NADPH fluorescence (AID 622;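 active = fluorescence slope higher than the sample average by over 3 SD, cut at about -0.22 in these data, passing the limit was not always enough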;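 note: slope of raw intensity against log time taken from 70 to 1610 s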). To be noted: recombinant KvBeta, 4-cyanobenzaldehyde reduction, at 10 µM, stronger effect = higher value.
Experiment [5] has the same target. The experiment can be described thus: KvBeta positive modulators, primary screen, biochemical, NADPH fluorescence (AID 623;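 active = NADPH fluorescence slope more negative than the mean of all samples by about 3 SD, 99.7% confidence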;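 note: fluorescence intensity change per second fitted from 20 to 320 s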). To be noted: Recombinant KvBeta, NADPH fluorescence decrease slope, 10 min; at 10 µM; stronger effect = lower value.
The target of experiment [6] is Alpha-2C adrenergic receptor (Homo sapiens) (UniProt P18825). Nature of the experiment: modulators of alpha2C/GIRK thallium flux, primary screen, cell-based, HEK293 alpha2C/GIRK1/2 (AID 624;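 active = fluorescence slope after compound addition differing from the mean of all screened samples at 99.7% confidence, in either direction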;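 note: slope of fluorescence ratio to pre-addition baseline per second over 15 to 24 s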). To be noted: thallium flux BTC fluorescence, at 10 µM, actives lie on both sides.
Alpha-2C adrenergic receptor (Homo sapiens), sequence (P18825 whole entry, looked up): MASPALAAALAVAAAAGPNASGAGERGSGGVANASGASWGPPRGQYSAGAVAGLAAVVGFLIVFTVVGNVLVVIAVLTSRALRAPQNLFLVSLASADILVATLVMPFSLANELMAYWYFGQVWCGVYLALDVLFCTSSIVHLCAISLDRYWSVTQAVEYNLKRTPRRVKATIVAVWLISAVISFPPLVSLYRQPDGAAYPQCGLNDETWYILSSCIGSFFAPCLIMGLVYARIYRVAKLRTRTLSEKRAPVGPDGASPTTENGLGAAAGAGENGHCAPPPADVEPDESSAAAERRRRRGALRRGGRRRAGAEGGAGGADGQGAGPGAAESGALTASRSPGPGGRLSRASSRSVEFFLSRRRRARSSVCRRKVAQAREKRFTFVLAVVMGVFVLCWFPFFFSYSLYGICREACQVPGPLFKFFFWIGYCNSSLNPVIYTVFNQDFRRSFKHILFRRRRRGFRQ
Experiment [7] in a line: inhibitors of Sendai virus-induced IRF3 signaling, primary screen, TLR/RLR signaling modifier project, cell-based, Sendai virus stimulus, luciferase, 10K MLSCN set (AID 602276;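 active = inhibition at or above 50% at 10 µM; inactive = inhibition below 50%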;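 note: firefly luciferase from ISG56 promoter only with Renilla not read in this screen; 0% = Sendai virus plus DMSO and 100% = medium plus DMSO without virus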). The following applies: HEK293 RL24 IRF3 luciferase reporter, at 10 µM, stronger effect = higher value. (Reporter assays use an easily measured gene product as a stand-in for the process of interest.)
A short description of experiment [8]: inhibitors of poly I:C-induced TLR3 signaling, primary screen, cell-based, poly I:C stimulus, luciferase, 10K MLSCN set (AID 602277). To be noted: HEK293-TLR3 RL24 IRF3 luciferase reporter, at 10 µM, stronger effect = higher value.

Each structure is given as a SMILES string. Active and inactive are the calls of the source.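 Rule for the calls, unless noted: active = inhibition of the reporter signal at or above 50%; inactive = inhibition below 50%.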

The values below come from PubChem BioAssay.

Voltage-gated potassium channel subunit beta-2 (Rattus norvegicus), sequence (P62483 whole entry, looked up): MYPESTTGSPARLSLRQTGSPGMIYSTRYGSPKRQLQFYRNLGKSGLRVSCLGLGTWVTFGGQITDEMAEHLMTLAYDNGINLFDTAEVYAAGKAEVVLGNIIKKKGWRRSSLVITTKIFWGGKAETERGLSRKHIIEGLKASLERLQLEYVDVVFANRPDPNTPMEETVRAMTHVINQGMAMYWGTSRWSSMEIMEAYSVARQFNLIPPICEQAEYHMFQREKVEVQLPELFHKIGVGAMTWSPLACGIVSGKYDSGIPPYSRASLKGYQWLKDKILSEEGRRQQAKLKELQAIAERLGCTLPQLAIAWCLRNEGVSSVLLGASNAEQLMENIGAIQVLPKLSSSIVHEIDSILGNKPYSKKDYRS

With `c1ccc(CSCc2cn3ccsc3n2)cc1`, the cell count in experiment [1] worked out at 664. In addition, the inhibition is 1.2% (inactive) in experiment [1], -84.7% (inactive) in experiment [3], -50.3% (inactive) in experiment [7] and -132% (inactive) in experiment [8]. In addition, in experiment [2], the inhibition of aggregation is 5.1% (inactive). Also, the nuclei count in experiment [2] was 107%; in experiment [3] it was 131%. In addition, in experiment [4], the fluorescence slope was -0.583 (inactive). The NADPH fluorescence slope in experiment [5] is -4.2e-05 (inactive). Besides, the slope in experiment [6] is 0.00621 (inactive).
As for `CC(=O)Nc1sc2c(c1C#N)CCCCC2`, the cell count in experiment [1] was determined as 349. Besides, the inhibition is 0.8% (inactive) in experiment [1], -76.6% (inactive) in experiment [3], -1.89% (inactive) in experiment [7] and -4.1% (inactive) in experiment [8]. Further, in experiment [2], the inhibition of aggregation was 12.1% (inactive). Further, the nuclei count in experiment [2] worked out at 78.3%; in experiment [3], 115%. Further, in experiment [4], the fluorescence slope was -0.396 (inactive). For the same compound, the NADPH fluorescence slope in experiment [5] is -5.5e-05 (inactive). For the same compound, the slope in experiment [6] was 0.00723 (inactive).
As for `CC(CCc1ccccc1)NC(=O)c1ccc(Br)o1` (centres undefined), the cell count in experiment [1] amounted to 570. For the same compound, the inhibition was -7.8% (inactive) in experiment [1], -78.2% (inactive) in experiment [3], 7.34% (inactive) in experiment [7] and 9.03% (inactive) in experiment [8]. For the same compound, in experiment [2], the inhibition of aggregation was 2.5% (inactive). For the same compound, the nuclei count was 83.4% in experiment [2] and 95.1% in experiment [3]. Further, the fluorescence slope in experiment [4] is -0.449 (inactive). Also, the NADPH fluorescence slope in experiment [5] is -3.4e-05 (inactive). Further, the slope in experiment [6] was 0.00563 (inactive).
As to `CCC(=O)c1cc(F)c(N2CCN(C(=O)c3ccco3)CC2)cc1C`, in experiment [1], the cell count was found to be 611. Besides, the inhibition in experiment [1] is -1.3% (inactive); in experiment [3] it was -10.1% (inactive); in experiment [7], 1.51% (inactive); in experiment [8] it was -21.1% (inactive). Moreover, in experiment [2], the inhibition of aggregation was -12.2% (inactive). In addition, the nuclei count in experiment [2] was 128%; in experiment [3], 104%. Also, the fluorescence slope in experiment [4] is -0.519 (inactive). Besides, the NADPH fluorescence slope in experiment [5] was -4.1e-05 (inactive). In addition, the slope in experiment [6] was 0.00579 (inactive).
As for `COc1ccc(C(=O)NC(=O)CSc2nnc(-c3ccco3)n2-c2ccccc2)cc1`, the cell count in experiment [1] was determined as 447. The inhibition was 14.6% (inactive) in experiment [1], -9.4% (inactive) in experiment [3], 5.3% (inactive) in experiment [7] and 10.1% (inactive) in experiment [8]. Moreover, the inhibition of aggregation in experiment [2] is -9.6% (inactive). Moreover, the nuclei count in experiment [2] was determined as 104%; in experiment [3] it was 107%. Further, the fluorescence slope in experiment [4] was -0.324 (inactive). Further, the NADPH fluorescence slope in experiment [5] is -7e-05 (inactive). Moreover, in experiment [6], the slope is 0.0052 (inactive).
`O=C(NC1CCCCCC1)C1CCCN(S(=O)(=O)c2cccs2)C1` (centres undefined): in experiment [1], the cell count was 714. For the same compound, the inhibition is -6.2% (inactive) in experiment [1], -27.6% (inactive) in experiment [3], -10.9% (inactive) in experiment [7] and 2.4% (inactive) in experiment [8]. In addition, the inhibition of aggregation in experiment [2] was -1% (inactive). The values for the nuclei count in experiment [2] and in experiment [3] were 109% and 108%, respectively. In addition, in experiment [4], the fluorescence slope is -0.428 (inactive). Also, the NADPH fluorescence slope in experiment [5] was -6.4e-05 (inactive). Besides, the slope in experiment [6] is 0.00338 (inactive).
In the case of `CCN1CCN(c2nc(C)nc3c2sc(=S)n3C)CC1`, the cell count in experiment [1] was found to be 640. The inhibition in experiment [1] is -4.8% (inactive); in experiment [3], -24.6% (inactive); in experiment [7], -3.52% (inactive); in experiment [8], 18% (inactive). Besides, the inhibition of aggregation in experiment [2] is 7.2% (inactive). Besides, the nuclei count in experiment [2] was determined as 82.9%; in experiment [3], 109%. The fluorescence slope in experiment [4] is -0.587 (inactive). The NADPH fluorescence slope in experiment [5] is -2.8e-05 (inactive). In experiment [6], the slope was 0.00433 (inactive).
Regarding `CCn1nnnc1SCC(=O)N1CCOCC1`, in experiment [1], the cell count was determined as 707. Besides, the inhibition in experiment [1] is 11.3% (inactive); in experiment [3], -0.6% (inactive); in experiment [7] it was 14.6% (inactive); in experiment [8] it was 8.47% (inactive). The inhibition of aggregation in experiment [2] was -2% (inactive). Further, the nuclei count in experiment [2] and in experiment [3] was 122% throughout. In addition, the fluorescence slope in experiment [4] is -0.637 (inactive). Further, the NADPH fluorescence slope in experiment [5] was 3.1e-06 (inactive). Also, the slope in experiment [6] was 0.0034 (inactive).
As for `CCCNC(=O)C1CCN(S(=O)(=O)c2ccc3nc4c(c(C(=O)O)c3c2)CCCCC4)CC1`, the cell count in experiment [1] was 637. In addition, the inhibition in experiment [1] is 1.3% (inactive); in experiment [3], -26.6% (inactive); in experiment [7], 8.11% (inactive); in experiment [8], 12.8% (inactive). In addition, the inhibition of aggregation in experiment [2] is -1.8% (inactive). The nuclei count in experiment [2] is 119%; in experiment [3] it was 118%. For the same compound, the fluorescence slope in experiment [4] was -0.531 (inactive). Moreover, the NADPH fluorescence slope in experiment [5] is 2e-05 (inactive). In addition, the slope in experiment [6] is 0.00704 (inactive).
For `COCCCNC(=O)CSc1nc2ccc(N3CCOCC3)cc2c(=O)n1CCc1ccccc1`, the cell count in experiment [1] came to 369. The inhibition in experiment [1] is -1.6% (inactive); in experiment [3], 17% (inactive); in experiment [7] it was -0.853% (inactive); in experiment [8], -8.93% (inactive). Further, in experiment [2], the inhibition of aggregation is -0.2% (inactive). Moreover, the results for the nuclei count in experiment [2] and in experiment [3] were 104% and 113%, respectively. Further, in experiment [4], the fluorescence slope was -0.558 (inactive). Besides, in experiment [5], the NADPH fluorescence slope is 1.6e-05 (inactive). The slope in experiment [6] was 0.00582 (inactive).
Turning to `Cc1cc(C(=O)CSc2nc3ccccc3n2CCC#N)c(C)n1Cc1cccs1`, the cell count in experiment [1] stood at 440. Besides, the inhibition was 10.6% (inactive) in experiment [1], -412% (inactive) in experiment [3], 20.7% (inactive) in experiment [7] and -7.47% (inactive) in experiment [8]. In addition, the inhibition of aggregation in experiment [2] is -70.3% (inactive). In addition, the nuclei count in experiment [2] was 102%; in experiment [3], 158%. For the same compound, the fluorescence slope in experiment [4] is -0.32 (inactive). In experiment [5], the NADPH fluorescence slope is -4.6e-05 (inactive). For the same compound, the slope in experiment [6] was 0.00574 (inactive).
In the case of `Cc1cc(C)c(OCC(=O)Nc2cccc(O)c2)cc1C`, in experiment [1], the cell count was determined as 252. Moreover, the inhibition in experiment [1] is -14.9% (inactive); in experiment [3] it was -20.3% (inactive); in experiment [7], 16.6% (inactive); in experiment [8], 11.6% (inactive). For the same compound, the inhibition of aggregation in experiment [2] was 46.4% (active). In addition, the figures for the nuclei count in experiment [2] and in experiment [3] were 40.4% and 102%, respectively. For the same compound, the fluorescence slope in experiment [4] is -0.44 (inactive). For the same compound, the NADPH fluorescence slope in experiment [5] was -8.2e-06 (inactive). In addition, the slope in experiment [6] is 0.0065 (inactive).
In the case of `Cc1nc2ccccc2n1CCC(=O)Nc1cccc(F)c1`, in experiment [1], the cell count was determined as 606. The inhibition was -4.8% (inactive) in experiment [1], -23.9% (inactive) in experiment [3], 16.2% (inactive) in experiment [7] and 4.83% (inactive) in experiment [8]. Also, the inhibition of aggregation in experiment [2] was 0.2% (inactive). Further, the nuclei count in experiment [2] was 100%; in experiment [3] it was 110%. Besides, the fluorescence slope in experiment [4] is -0.303 (inactive). Also, in experiment [5], the NADPH fluorescence slope is 9.1e-07 (inactive). In experiment [6], the slope is 0.00551 (inactive).
As to `O=S1(=O)C=C(Sc2nnc(-c3ccccc3)o2)c2ccccc21`, the cell count in experiment [1] worked out at 237. Further, the inhibition in experiment [1] was 7.4% (inactive); in experiment [3], -55.3% (inactive); in experiment [7] it was 12.3% (inactive); in experiment [8], 66.1% (active). Further, in experiment [2], the inhibition of aggregation was 0.8% (inactive). For the same compound, the values for the nuclei count in experiment [2] and in experiment [3] were 93.4% and 109%, respectively. Moreover, the fluorescence slope in experiment [4] is -0.479 (inactive). In addition, the NADPH fluorescence slope in experiment [5] was -5.2e-05 (inactive). In experiment [6], the slope is 0.00503 (inactive).

The term inhibition denotes the relative decrease from the control value, in per cent.
